Experimental data: PubChem BioAssay AID1159580 (chemical genetic matrix, 2015)
Hit rate of the full screen: of about 5,500 compounds, about 2,000 (36%) were called active. Roughly 18% stayed inconclusive and do not appear here. No stated cut-off is given here; in the data, active means normalized growth mostly below about 0.91 (no sharp cut-off); inconclusive means no clear call, values can overlap the other calls; inactive means mostly above about 0.92. The list shows a part of the results.

Assay: chemical genetic growth profiling, strain panel (AID 1159580);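 further: tested at 20 µM; growth read once vehicle control cultures reached saturation at 30 °C; 1 = growth at the plate median or of vehicle wells; lower values mean less growth of the strain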
Details: S. cerevisiae deletion strains, growth OD

Measured: normalized growth

COc1cc([C@@H]2c3cc4c(c(O)c3C[C@H]3COC(=O)[C@@H]32)OCO4)cc(OC)c1OC
inactive: locus YAL013W, strain DEP1, hits give low values 0.986 | locus YAL021C, strain ccr4, hits give low values 0.995 | locus YAL026C, strain drs2, hits give low values 0.992 | locus YAL030W, strain snc1, hits give low values 0.986 | locus YBL061C, strain skt5, hits give low values 0.994 | locus YBR009C, strain hhf1, hits give low values 0.993 | locus YBR021W, strain FUR4, hits give low values 1 | locus YBR023C, strain chs3, hits give low values 0.999 | locus YBR171W, strain sec66, hits give low values 0.971 | locus YBR229C, strain ROT2, hits give low values 0.985 | locus YBR231C, strain swc5, hits give low values 0.977 | locus YBR279W, strain paf1, hits give low values 0.994 | locus YCL011C, strain gbp2, hits give low values 0.996 | locus YCL016C, strain dcc1, hits give low values 1 | locus YCL029C, strain bik1, hits give low values 0.978 | locus YCL069W, strain vba3, hits give low values 1 | locus YCR088W, strain abp1, hits give low values 0.984 | locus YDL005C, strain med2, hits give low values 0.979 | locus YDL035C, strain GPR1, hits give low values 0.981 | locus YDL040C, strain nat1, hits give low values 0.994 | locus YDL074C, strain BRE1, hits give low values 1.05 | locus YDL101C, strain DUN1, hits give low values 0.985 | locus YDL134C, strain PPH21, hits give low values 0.997 | locus YDL185W, strain tfp1, hits give low values 0.959 | locus YDL192W, strain arf1, hits give low values 0.972 | locus YDR001C, strain nth1, hits give low values 0.988 | locus YDR069C, strain doa4, hits give low values 0.981 | locus YDR101C, strain arx1, hits give low values 0.995 | locus YDR137W, strain rgp1, hits give low values 0.993 | locus YDR150W, strain NUM1, hits give low values 0.973 | locus YDR159W, strain sac3, hits give low values 0.967 | locus YDR162C, strain NBP2, hits give low values 0.998 | locus YDR195W, strain ref2 0.93 | locus YDR297W, strain sur2, hits give low values 0.976 | locus YDR318W, strain mcm21, hits give low values 0.986 | locus YDR334W, strain swr1, hits give low values 0.987 | locus YDR335W, strain msn5, hits give low values 1 | locus YDR388W, hits give low values 0.991 | locus YDR392W, strain spt3, hits give low values 0.924 | locus YDR502C, strain sam2, hits give low values 0.983 | locus YEL003W, strain gim4, hits give low values 0.983 | locus YEL037C, strain rad23, hits give low values 0.993 | locus YEL061C, strain CIN8 (second series), hits give low values 1 | locus YEL061C, strain CIN8, hits give low values 0.99 | locus YER015W, strain faa2, hits give low values 1 | locus YER016W, strain bim1, hits give low values 0.979 | locus YER110C, hits give low values 0.971 | locus YER111C, strain swi4, hits give low values 0.989 | locus YER155C, strain BEM2 (second series), hits give low values 0.96 | locus YER155C, strain BEM2, hits give low values 0.994 | locus YER167W, strain BCK2, hits give low values 0.976 | locus YFR010W, strain ubp6, hits give low values 0.995 | locus YGL078C, strain dbp3, hits give low values 0.986 | locus YGL086W, strain mad1, hits give low values 0.982 | locus YGL167C, strain pmr1, hits give low values 0.991 | locus YGL173C, strain kem1, hits give low values 0.98 | locus YGL227W, strain vid30, hits give low values 0.983 | locus YGL240W, strain doc1, hits give low values 0.961 | locus YGL248W, strain PDE1, hits give low values 0.988 | locus YGL253W, strain hxk2, hits give low values 0.994 | locus YGR078C, strain PAC10, hits give low values 1.03 | locus YGR135W, strain pre9, hits give low values 1.02 | locus YGR229C, strain SMI1, hits give low values 1.05 | locus YGR252W, strain gcn5, hits give low values 1.04 | locus YHR013C, strain ard1, hits give low values 1 | locus YHR027C, strain rpn1, hits give low values 0.976 | locus YHR030C, strain SLT2, hits give low values 0.979 | locus YHR079C, strain IRE1 (second series), hits give low values 0.983 | locus YHR094C, strain hxt1, hits give low values 0.974 | locus YHR129C, strain ARP1, hits give low values 0.993 | locus YHR142W, strain chs7, hits give low values 1.02 | locus YHR200W, strain rpn10, hits give low values 0.975 | locus YIL066C, strain RNR3, hits give low values 0.983 | locus YIL073C, strain SPO22, hits give low values 0.923 | locus YIL125W, strain kgd1, hits give low values 0.986 | locus YIR030C, strain dcg1, hits give low values 0.982 | locus YJL092W, strain hpr5, hits give low values 0.999 | locus YJL095W, strain BCK1 (second series), hits give low values 0.987 | locus YJL095W, strain BCK1, hits give low values 1.05 | locus YJL115W, strain asf1, hits give low values 0.987 | locus YJL129C, strain trk1, hits give low values 0.962 | locus YJL134W, strain LCB3, hits give low values 0.982 | locus YJL154C, strain vps35, hits give low values 0.987 | locus YJL164C, strain tpk1, hits give low values 1 | locus YJL166W, strain qcr8, hits give low values 0.995 | locus YJL168C, strain set2, hits give low values 0.985 | locus YJL187C, strain SWE1 (second series), hits give low values 1.01 | locus YJL187C, strain SWE1, hits give low values 0.983
